Source: the supplement of paper PMC10037445
Where “and” joins values, the source holds several entries; their conditions need not be identical. Identical values can stand only once. Whole data set: some 2,900 compounds, median “NF-kB SEAP reporter activity, fold change vs agonist alone” near 0.99, cut for the highest 2% near 2.6. Shown is part of a subset that was picked to be rich in the highest values.

What was measured:
RAW-Dual [1] = assay: NF-kB SEAP reporter activity, fold change vs agonist alone; cytotoxicity flag (confluency mask): not cytotoxic; higher = enhanced NF-kB activity
Procedure, shortened: (§1)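 Cytotoxic wells were those whose IncuCyte confluency was below 70% of agonist controls in both mask sets. The cells were RAW-Dual macrophages at 50,000 cells/well in DMEM on 384-well plates, dosed with 50 nL of library stock by pin tool, stimulated with a PRR agonist 1 h later, and kept at 37 °C, 5% CO2 for 20 hours. IRF and NF-κB reporter activity, as fold change over agonist-alone wells, came from supernatant read by QuantiLuc luminescence and QuantiBlue absorbance, respectively.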

RAW-Dual [2] = assay: NF-kB SEAP reporter activity, fold change vs agonist alone; higher = enhanced NF-kB activity
Procedure, shortened: as §1

RAW-Dual [3] = assay: NF-kB SEAP reporter activity, fold change vs agonist alone; cytotoxicity flag (confluency mask): cytotoxic (confluency <70% of control); higher = enhanced NF-kB activity
Procedure, shortened: as §1

[4] = agonist: ODN 1826 (TLR9) 0.5 ug/mL
[5] = agonist: Pam2CSK4 (TLR2/6) 0.1 ug/mL
[6] = agonist: Pam3CSK4 (TLR2/1) 0.1 ug/mL
[7] = library stock concentration (final ~1000-fold dilution): 10 mM, cytotoxicity flag (confluency mask): not cytotoxic, agonist: Imiquimod (TLR7) […]
[8] = library stock concentration (final ~1000-fold dilution): 10 mM, cytotoxicity flag (confluency mask): not cytotoxic, agonist: MPLA (TLR4) […]

## O=c1[nH]cnc2ccccc12 (library stock concentration (final ~1000-fold dilution): 10 mM)
RAW-Dual [1]; agonist: LPS (TLR4) 0.1 ug/mL
  NF-kB SEAP reporter activity: 1.14
RAW-Dual [1]; [4]
  NF-kB SEAP reporter activity: 0.991
RAW-Dual [1]; [5]
  NF-kB SEAP reporter activity: 1.05
RAW-Dual [1]; [6]
  NF-kB SEAP reporter activity: 1.08

## CC(C)(C)c1[nH]cnc1C=c1[nH]c(=O)c(=Cc2ccccc2)[nH]c1=O
RAW-Dual [2]; [7]
  NF-kB SEAP reporter activity: 2.47
RAW-Dual [2]; [8]
  NF-kB SEAP reporter activity: 2.5

## O=C(Nc1ccc(O)c(C(=O)O)c1)c1cccc(NC(=O)c2ccco2)c1 (library stock concentration (final ~1000-fold dilution): 10 mM)
RAW-Dual [1]; agonist: LPS (TLR4) 0.1 ug/mL
  NF-kB SEAP reporter activity: 0.971
RAW-Dual [1]; [4]
  NF-kB SEAP reporter activity: 0.895
RAW-Dual [1]; [5]
  NF-kB SEAP reporter activity: 1.05
RAW-Dual [1]; [6]
  NF-kB SEAP reporter activity: 1.06

## O=C(Nc1ccc(O)c(C(=O)O)c1)c1cccc(NC(=O)c2ccco2)c1
RAW-Dual [2]; [7]
  NF-kB SEAP reporter activity: 0.942
RAW-Dual [2]; [8]
  NF-kB SEAP reporter activity: 0.969

## Cl.Cl.c1cc(-c2nc3ccc(OCCCN4CCCC4)cc3o2)ccc1OCCCN1CCCC1 (library stock concentration (final ~1000-fold dilution): 1 mM)
RAW-Dual [1]; agonist: LPS (TLR4) 0.1 ug/mL
  NF-kB SEAP reporter activity: 0.935
RAW-Dual [1]; [4]
  NF-kB SEAP reporter activity: 0.224
RAW-Dual [1]; [5]
  NF-kB SEAP reporter activity: 1.11
RAW-Dual [1]; [6]
  NF-kB SEAP reporter activity: 1.06

## Cl.Cl.c1cc(-c2nc3ccc(OCCCN4CCCC4)cc3o2)ccc1OCCCN1CCCC1
RAW-Dual [2]; library stock concentration (final ~1000-fold dilution): 1 mM, cytotoxicity flag (confluency mask): not cytotoxic, agonist: Imiquimod (TLR7) […]
  NF-kB SEAP reporter activity: 1.27
RAW-Dual [2]; library stock concentration (final ~1000-fold dilution): 1 mM, cytotoxicity flag (confluency mask): not cytotoxic, agonist: MPLA (TLR4) […]
  NF-kB SEAP reporter activity: 1.08

## COc1ccccc1C(=O)Nc1cc2c(cc1N1CCNCC1C)n(C)c(=O)n2C (configuration not stated)
RAW-Dual [2]; [7]
  NF-kB SEAP reporter activity: 1.01
RAW-Dual [2]; [8]
  NF-kB SEAP reporter activity: 1.37

## COc1ccccc1C(=O)Nc1cc2c(cc1N1CCNCC1C)n(C)c(=O)n2C (configuration not stated) (library stock concentration (final ~1000-fold dilution): 10 mM)
RAW-Dual [1]; agonist: LPS (TLR4) 0.1 ug/mL
  NF-kB SEAP reporter activity: 1.48
RAW-Dual [1]; [4]
  NF-kB SEAP reporter activity: 0.383
RAW-Dual [1]; [5]
  NF-kB SEAP reporter activity: 0.997
RAW-Dual [1]; [6]
  NF-kB SEAP reporter activity: 0.973

## CCOC(=O)C(CCc1ccccc1)NC1CSC(c2cccs2)CN(CC(=O)O)C1=O.Cl (configuration not stated)
RAW-Dual [2]; [7]
  NF-kB SEAP reporter activity: 1.01
RAW-Dual [2]; [8]
  NF-kB SEAP reporter activity: 1.01

## CCOC(=O)C(CCc1ccccc1)NC1CSC(c2cccs2)CN(CC(=O)O)C1=O.Cl (configuration not stated) (library stock concentration (final ~1000-fold dilution): 10 mM)
RAW-Dual [1]; agonist: LPS (TLR4) 0.1 ug/mL
  NF-kB SEAP reporter activity: 0.869
RAW-Dual [1]; [4]
  NF-kB SEAP reporter activity: 1.04
RAW-Dual [1]; [5]
  NF-kB SEAP reporter activity: 0.946
RAW-Dual [1]; [6]
  NF-kB SEAP reporter activity: 1.15

## COc1ccc(-c2nc3cc(C4=NNC(=O)CC4C)ccc3[nH]2)cc1 (configuration not stated)
RAW-Dual [2]; [7]
  NF-kB SEAP reporter activity: 1.67
RAW-Dual [2]; [8]
  NF-kB SEAP reporter activity: 1.34

## NC(=O)c1ccc(-c2nc(-c3ccc4c(c3)OCCO4)c(-c3ccccn3)[nH]2)cc1 (library stock concentration (final ~1000-fold dilution): 10 mM)
RAW-Dual [1]; agonist: LPS (TLR4) 0.1 ug/mL
  NF-kB SEAP reporter activity: 1.81
RAW-Dual [1]; [4]
  NF-kB SEAP reporter activity: 1.29
RAW-Dual [1]; [5]
  NF-kB SEAP reporter activity: 1.25
RAW-Dual [1]; [6]
  NF-kB SEAP reporter activity: 0.913

## NC(=O)c1ccc2[nH]c(-c3ccc(Oc4ccc(Cl)cc4)cc3)nc2c1
RAW-Dual [2]; [7]
  NF-kB SEAP reporter activity: 1.47
RAW-Dual [2]; [8]
  NF-kB SEAP reporter activity: 2.09

## NC(=O)c1ccc2[nH]c(-c3ccc(Oc4ccc(Cl)cc4)cc3)nc2c1 (library stock concentration (final ~1000-fold dilution): 10 mM)
RAW-Dual [1]; agonist: LPS (TLR4) 0.1 ug/mL
  NF-kB SEAP reporter activity: 1.71
RAW-Dual [1]; [4]
  NF-kB SEAP reporter activity: 1.59
RAW-Dual [1]; [5]
  NF-kB SEAP reporter activity: 2.1
RAW-Dual [1]; [6]
  NF-kB SEAP reporter activity: 3.55

## NC(=O)c1ccc(-c2nc(-c3ccc4c(c3)OCCO4)c(-c3ccccn3)[nH]2)cc1
RAW-Dual [2]; [7]
  NF-kB SEAP reporter activity: 0.743
RAW-Dual [2]; [8]
  NF-kB SEAP reporter activity: 1.45

## COc1ccc(-c2nc3cc(C4=NNC(=O)CC4C)ccc3[nH]2)cc1 (configuration not stated) (library stock concentration (final ~1000-fold dilution): 10 mM)
RAW-Dual [1]; agonist: LPS (TLR4) 0.1 ug/mL
  NF-kB SEAP reporter activity: 1.3
RAW-Dual [1]; [4]
  NF-kB SEAP reporter activity: 2.47
RAW-Dual [1]; [5]
  NF-kB SEAP reporter activity: 1.8
RAW-Dual [1]; [6]
  NF-kB SEAP reporter activity: 1.7

## Cl.Cl.Fc1cc(-c2cccc3ncc(-c4cnn(C5CCNCC5)c4)nc23)cc(F)c1CN1CCOCC1 (library stock concentration (final ~1000-fold dilution): 10 mM)
RAW-Dual [1]; agonist: LPS (TLR4) 0.1 ug/mL
  NF-kB SEAP reporter activity: 0.349
RAW-Dual [1]; [4]
  NF-kB SEAP reporter activity: 0.924
RAW-Dual [1]; [5]
  NF-kB SEAP reporter activity: 0.147
RAW-Dual [1]; [6]
  NF-kB SEAP reporter activity: 0.912

## Cl.Cl.Fc1cc(-c2cccc3ncc(-c4cnn(C5CCNCC5)c4)nc23)cc(F)c1CN1CCOCC1
RAW-Dual [2]; [7]
  NF-kB SEAP reporter activity: 0.92
RAW-Dual [2]; [8]
  NF-kB SEAP reporter activity: 0.944

## CCOC(=O)C(CCc1ccccc1)NC(C)C(=O)N1C(=O)N(C)CC1C(=O)O.Cl (configuration not stated) (library stock concentration (final ~1000-fold dilution): 10 mM)
RAW-Dual [1]; agonist: LPS (TLR4) 0.1 ug/mL
  NF-kB SEAP reporter activity: 1.2
RAW-Dual [1]; [4]
  NF-kB SEAP reporter activity: 0.98
RAW-Dual [1]; [5]
  NF-kB SEAP reporter activity: 0.83
RAW-Dual [1]; [6]
  NF-kB SEAP reporter activity: 1.03

## CCOC(=O)C(CCc1ccccc1)NC(C)C(=O)N1C(=O)N(C)CC1C(=O)O.Cl (configuration not stated)
RAW-Dual [2]; [7]
  NF-kB SEAP reporter activity: 0.962
RAW-Dual [2]; [8]
  NF-kB SEAP reporter activity: 0.927

## CCC(C)C(=O)OC1CC(C)C=C2C=CC(C)C(CCC3CC(O)CC(=O)O3)C21 (configuration not stated)
RAW-Dual [2]; [7]
  NF-kB SEAP reporter activity: 2.54
RAW-Dual [2]; [8]
  NF-kB SEAP reporter activity: 1.94

## CCC(C)(C)C(=O)OC1CC(C)C=C2C=CC(C)C(CCC3CC(O)CC(=O)O3)C21 (configuration not stated) (library stock concentration (final ~1000-fold dilution): 10 mM)
RAW-Dual [3]; agonist: LPS (TLR4) 0.1 ug/mL
  NF-kB SEAP reporter activity: 2.35
RAW-Dual [3]; [4]
  NF-kB SEAP reporter activity: 2.44
RAW-Dual [3]; [5]
  NF-kB SEAP reporter activity: 2.12
RAW-Dual [3]; [6]
  NF-kB SEAP reporter activity: 3.35

## CCC(C)C(=O)OC1CC(C)C=C2C=CC(C)C(CCC3CC(O)CC(=O)O3)C21 (configuration not stated) (library stock concentration (final ~1000-fold dilution): 10 mM)
RAW-Dual [1]; agonist: LPS (TLR4) 0.1 ug/mL
  NF-kB SEAP reporter activity: 3.33
RAW-Dual [1]; [4]
  NF-kB SEAP reporter activity: 2.62
RAW-Dual [1]; [5]
  NF-kB SEAP reporter activity: 1.93
RAW-Dual [1]; [6]
  NF-kB SEAP reporter activity: 3.02

## CCC(C)C(=O)OC1CCC=C2C=CC(C)C(CCC3CC(O)CC(=O)O3)C21 (configuration not stated)
RAW-Dual [2]; [7]
  NF-kB SEAP reporter activity: 2.3
RAW-Dual [2]; [8]
  NF-kB SEAP reporter activity: 1.97

## CCC(C)(C)C(=O)OC1CC(C)C=C2C=CC(C)C(CCC3CC(O)CC(=O)O3)C21 (configuration not stated)
RAW-Dual [2]; library stock concentration (final ~1000-fold dilution): 10 mM, cytotoxicity flag (confluency mask): cytotoxic (confluency <70% of control), agonist: Imiquimod (TLR7) […]
  NF-kB SEAP reporter activity: 2.53
RAW-Dual [2]; library stock concentration (final ~1000-fold dilution): 10 mM, cytotoxicity flag (confluency mask): cytotoxic (confluency <70% of control), agonist: MPLA (TLR4) […]
  NF-kB SEAP reporter activity: 1.95

## CCC(C)C(=O)OC1CCC=C2C=CC(C)C(CCC3CC(O)CC(=O)O3)C21 (configuration not stated) (library stock concentration (final ~1000-fold dilution): 10 mM)
RAW-Dual [1]; agonist: LPS (TLR4) 0.1 ug/mL
  NF-kB SEAP reporter activity: 3.69
RAW-Dual [1]; [4]
  NF-kB SEAP reporter activity: 2.68
RAW-Dual [1]; [5]
  NF-kB SEAP reporter activity: 1.45
RAW-Dual [1]; [6]
  NF-kB SEAP reporter activity: 2.12

## CCC(C)C(=O)OC1CC(O)C=C2C=CC(C)C(CCC(O)CC(O)CC(=O)O)C21 (configuration not stated) (library stock concentration (final ~1000-fold dilution): 10 mM)
RAW-Dual [1]; agonist: LPS (TLR4) 0.1 ug/mL
  NF-kB SEAP reporter activity: 1.01 and 1.04
RAW-Dual [1]; [4]
  NF-kB SEAP reporter activity: 1 and 1.02
RAW-Dual [1]; [5]
  NF-kB SEAP reporter activity: 1.08 and 1.05
RAW-Dual [1]; [6]
  NF-kB SEAP reporter activity: 0.841 and 1.15
